Here are results for 70 molecules from ChEMBL document CHEMBL4513216, “Probing the Open Global Health Chemical Diversity Library for Multistage-Active Starting Points for Next-Generation Antimalarials” (ACS Infect Dis, 2020).

About 8,600 (12%) of roughly 69,000 compounds showed an effect of 50% or more. The list comes from a sample in which strong results are over-represented; it also holds similar structures and randomly drawn compounds.

This experiment has as its system Plasmodium berghei. Description: Screen against P. berghei liver stage (PbLuc), transformed with Luciferase, at 10uM. The experiment is classed as functional, HepG2. Conditions: tested at 10 uM.
As for `O=C(c1ccnnc1)N1C[C@H]2CCC[C@@]2(COCc2ccccn2)C1`, the INHIBITION is recorded as 31.1%. To `Cc1cnc2cc(C3CCN(C(=O)c4ccncc4)CC3)[nH]c2n1` belongs 38.8%; to `CCC(CC)NC(=O)c1cccnc1N1CCCC1c1ccccn1` (stereo not given), 25.3%; to `CC1CCN(C(=O)[C@H]2C[C@@H]3CCN(CC4CCOCC4)C[C@H]3O2)CC1`, -7.24%.

As to `Cn1cc(N2C[C@@H]3CN(Cc4ccccn4)C[C@@H]3C2=O)cn1`, the INHIBITION worked out at 34.9%. To `CC(C)Nc1ccc2nc(C3CCN(C(C)C)CC3)nn2c1` belongs -7.35%.

Take `CCN1CC(COC(=O)c2cc(C)nn2CC)CC1=O` (stereo not given): the INHIBITION is 50.4%. To `CCNC(=O)N1CCc2ccc(NC(=O)NCc3ccsc3)cc21` belongs 47%; to `Cn1cc(CN2CCC(F)(F)C3(CCN(c4cccc(F)c4)C3)C2)cn1` (stereo not given), -0.371%; to `O=C(CC1CC1)N[C@@H]1CN(Cc2ccoc2)C[C@@H]2CCCO[C@@H]21`, 3.25%.

Take `COc1ccc(OC)c(C(C(=O)O)N2CCSCC2)c1` (stereo not given): the INHIBITION is 17%. With `Cc1cccc(NC(=O)c2cccc(OCc3nnnn3C)c2)n1`, the INHIBITION worked out at 60%. To `O=C(N1CCCC1)N1C[C@@H]2CN(Cc3ccoc3)CCO[C@@H]2C1` belongs 80%; to `N#Cc1c(F)cccc1N1CCN(C(=O)Nc2nncs2)CC1`, -7.53%. As to `CCC(C(=O)N(C)Cc1cc(COC)[nH]n1)n1cccn1` (stereo not given), the INHIBITION is listed as -29.2%. To `CCOC(=O)N1CCN(c2nc(CCN)nc3sc(C)c(C)c23)CC1` belongs 90.7%; to `Cc1cnc(CCNC(Cc2ccncc2)C(F)(F)F)s1` (stereo not given), 11.7%. To `Cn1cccc1CN1CCC2(CC1)CC(Oc1cccnc1)C2` belongs 24.6%; to `CC(C)n1cnnc1CNC(=O)c1cnn(Cc2ccccc2)c1`, -24.4%; to `CN(Cc1ccccc1F)C(=O)c1cc(Cl)c[nH]1`, 15.4%. As to `NC(=O)NC(=O)CN1CCN(c2nccs2)CC1`, the INHIBITION is on record as 24%.

Regarding `CCc1nc(CN(C)C2CCN(CC(=O)N3CCOCC3)C2)no1` (stereo not given), the INHIBITION stood at 22.3%. To `CN1CCCC[C@@H]2[C@H]1[C@@H](c1ccccc1)CCN2C(=O)c1cccnc1` belongs 47.2%; to `COCCN1CCC(C(=O)N(C)Cc2c[nH]c3ccc(C)cc23)C1` (stereo not given), 39.9%; to `Cc1noc(C)c1C(=O)NCC(c1ccc(F)cc1)N(C)C` (stereo not given), 23.4%.

As to `N#Cc1ccc(N2CCCC(CO)(CCOc3ccccc3)C2)nc1` (stereo not given), the INHIBITION turned out to be 59.1%. To `COc1ccc2c(c1)C(=O)NC1(CC2)CCN(Cc2ccccn2)C1` (stereo not given) belongs 17.9%; to `Cc1ccc(OCCNc2cccc(C(=O)N3CCOCC3)c2)cc1`, -17.3%; to `COC(=O)c1ccc(Cn2cccc(C(F)(F)F)c2=O)c(OC)c1`, 33.1%. To `Cc1nn(C)c2nc(C3CC3)c(Cl)c(C(=O)O)c12` belongs 23.4%; to `COCCC(=O)N1CCCC2(CCCN2Cc2ccccc2F)C1` (stereo not given), 19.5%. With `CC(c1ccc(Cl)cc1)N1CCN(CCS(C)(=O)=O)CC1` (stereo not given), the INHIBITION is 48.5%. For `CCNc1cc2c(nn1)CCN(C(=O)c1ccc(-n3cccn3)nc1)C2`, the INHIBITION turned out to be -5.26%. On to `COCC(=O)N1CCC(C(=O)c2cc(C)cnc2N)CC1`, for which the INHIBITION stood at 58.1%. To `COCCN1C(=O)CCC12CCC(NC(=O)c1cnccn1)CC2` (stereo not given) belongs -14.7%; to `Cc1nnc(NC(=O)NCCN(C(=O)OC(C)(C)C)C2CC2)s1`, 4.34%. On to `COCCn1c(=O)n(Cc2ccc(Cl)s2)c2cc(C(=O)O)ccc21`, for which the INHIBITION amounted to 32.3%.

`CCCN(C)C(=O)c1cc(S(=O)(=O)NCC)ccc1C`: the INHIBITION is reported as 16.6%. To `Cc1cc(C)c(CNC(=O)NC(C)c2ccc3c(c2)CCC3)c(=O)[nH]1` (stereo not given) belongs 48.2%. To `CCCN1CCC(Cc2nc(CN3CCN(C)CC3)no2)CC1` belongs 54.4%; to `OCCC1CCN(c2ccnc3ccsc23)C1` (stereo not given), 5.11%; to `CC(=O)N(C)Cc1ccccc1NC(=O)c1ccccc1C`, -19.55%. To `Cc1nc(C)n(CC2CCCN(Cc3cccc(F)c3F)C2)n1` (stereo not given) belongs 31.2%. Turning to `CCc1nc2n(n1)CC(NCc1noc(-c3ccc(C)cc3)n1)CC2` (stereo not given), the INHIBITION was 31.9%. To `Cc1nc(CSCCC(=O)Nc2cccc(N3CCNC3=O)c2)cs1` belongs -24.6%; to `COc1ccc(-c2cnc(NC(C)=O)[nH]2)cc1`, 56%; to `O=C(Nc1ccccc1F)C1CN(C(=O)c2ccc3c(c2)OCO3)C1`, 46.1%. To `O=C(O)c1cnc(N2CCC(c3nccn3CC3CC3)CC2)c(Cl)c1` belongs 25.9%; to `COc1cccc(OCCNS(=O)(=O)Cc2ccccc2)c1`, 10.7%. To `CC(=O)N(Cc1ncc(C(C)C)o1)C1CCN(Cc2ccno2)C1` (stereo not given) belongs 0.1995%; to `CCS(=O)(=O)N1CCCc2ccc(NC(=O)Cc3ccc(F)cc3)cc21`, 56.1%; to `Cc1noc(C2CCCN(Cn3cc(Cl)cn3)C2)n1` (stereo not given), -9.39%. Turning to `O=C(NCc1ccccc1F)Nc1ccn(CCN2CCOCC2)n1`, the INHIBITION was found to be 50.1%. To `COCCN1CCC2(CC1)CN(CCn1cccn1)C(=O)CO2` belongs 23.3%.

With `CSCCC(=O)N1CCc2c(ncnc2N2CCOCC2)C1`, the INHIBITION is -103%.

Turning to `Cc1noc(C(C)N2CCN(CCC(=O)N3CCCCC3)CC2)n1` (stereo not given), the INHIBITION is recorded as 17.4%. To `Cc1nc2ccccc2n1Cc1cc(C(=O)N(C)C2CCOC2)n[nH]1` (stereo not given) belongs -39.9%. To `Cc1cc(-c2n[nH]c3c2CN(S(=O)(=O)c2ccsc2)CC3)c(C)o1` belongs 54.4%; to `CCn1cnnc1C1CCN(C(=O)COc2ccc(Cl)cc2)CC1`, -37.7%.

`O=C(C1CCOCC1)N1C[C@H]2CCC[C@@]2(COCc2ccccn2)C1`: the INHIBITION amounted to 53%. To `Cc1cnc(C(=O)N2CC[C@@H]3CN(c4ncccn4)CCO[C@@H]3C2)cn1` belongs 56.7%. To `Cn1ccnc1CN1CCOC(Cc2ccccc2)C1` (stereo not given) belongs 0.696%; to `CC(C)c1nnc2sc(CC3CN(Cc4ccccc4)CCO3)nn12` (stereo not given), 42.8%; to `O=C1CC(c2ccc(O)cc2)c2c(n3ccsc3nc2=O)N1` (stereo not given), 2.66%. To `CNc1nccc(-c2cnc3sc(C)c(C)n3c2=O)n1` belongs -4.82%; to `Cc1cc(CNC(=O)CCc2c(C)nc3cc(O)nn3c2C)no1`, 15.5%; to `O=C(NCc1cn2cccnc2n1)C1CC(=O)N(Cc2ccccn2)C1` (stereo not given), 37.6%. Consider `COc1c(CNCCC(=O)NC2CCCC2)c(C(C)C)nn1C`, for which the INHIBITION was 21%. To `COc1ncccc1NC(=O)N(Cc1ccccn1)C1CC1` belongs -47.6%; to `O=C(c1cc2c([nH]c1=O)CCC2)N1CCCC1c1ccc(F)cc1` (stereo not given), 20.6%.
